Assay outcomes deposited in PubChem BioAssay by The Scripps Research Institute Molecular Screening Center.
Most compounds without a hit are left out; they make up all but 4.2% or so of the library.
hcDAF-12 act: H. contortus DAF-12 nuclear receptor activators, primary screen, cell-based, luminescence, HEK293, lit1-tk-luc reporter. activation, % at 6.8 µM. HEK293 hcDAF-12 lit1-tk-luc reporter; 0% DMSO, 100% Δ7-dafachronic acid. AID 652067, 2013. hit rate 1.4% among 370,000;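 active = activation above the mean of all tested compounds plus 3 SD, cut at about 5.5% in these data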;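 also: 100% = response to 3 µM Δ7-dafachronic acid high control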
SMARCA2 activ: SMARCA2 (BRM) function activators, primary screen, cell-based, luminescence, high throughput; MG213 cells, MMTV-luciferase reporter, dexamethasone, overnight; activation, % at 9.1 µM; hit rate 1% among 370,000; AID 652017, 2013; in the data active = activation above about 7.8%;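 also: 0% = vehicle wells and 100% = reference activator wells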
ssDAF12 agonist: S. stercoralis DAF-12 nuclear receptor activators, primary screen, cell-based, luminescence, HEK293, GRIP1 co-expression, lit1-tk-luc; Nuclear hormone receptor DAF-12 (Strongyloides stercoralis); HEK293 ssDAF-12/GRIP1 lit1-tk-luc reporter; % of 3 µM dafachronic acid response; activation, % at 6.8 µM; hit rate 1% among 370,000; AID 652126, 2013;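 active = activation above the mean over all tested compounds plus 3 SD, cut at about 0.9% in these data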;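 also: 0% = DMSO-only wells and 100% = 3 µM delta7-dafachronic acid wells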
DAX1 StAR inh: DAX1 (NR0B1) inhibitors on StAR promoter, primary screen, cell-based, luminescence, SF-1 (NR5A1), full-length DAX-1 | HEK293T StAR-luciferase reporter, SF-1/DAX-1 repression relief | inhibition, % at 6.8 µM | hit rate 1.1% among 370,000 | AID 652010, 2013;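 active = inhibition above the mean over all tested compounds plus 3 SD, cut at about 3.6% in these data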;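 also: 0% = DAX-1 cells with DMSO and 100% = cells lacking DAX-1 with DMSO; higher inhibition means more luminescence from relief of DAX-1 repression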
hgDAF-12 ag: H. glycines DAF-12 receptor agonists, primary screen, cell-based, luminescence, HEK293, GAL4 fusion, UAS-luciferase; activation, % at 6.8 µM; HEK293 GAL4-hgDAF12 UAS-luciferase reporter, agonist luminescence; normalized to butyrate control; hit rate 1.8% among 370,000; Nuclear hormone receptor DAF-12 (Heterodera glycines), GAL4 fusion; AID 687014, 2013;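 active = activation above a cutoff set at the mean of all screened compounds plus 3 SD, cut at about 10% in these data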;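 also: 0% = DMSO wells and 100% = sodium butyrate wells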
SMARCA2 conf: SMARCA2 (BRM) function activators, confirmation, cell-based, luminescence, triplicate. hit rate 30% among 3,500. MG213 cells, MMTV-luciferase with dexamethasone, overnight; MG213 cells expressing E1A, Rb sequestered; DMSO wells 0%, reference activator 100%. activation, % at 9.1 µM. shares compounds with SMARCA2 activ;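 active = activation above its plate's cutoff, the mean activation of tested wells plus 3 SD, cut at about 7.9% in these data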
VP16 Luc act: GAL4-VP16 luciferase reporter activation, counter-screen for SMARCA2 (BRM) activator project, cell-based, pG5luc, luminescence, high throughput. hit rate 41% among 3,500. activation, % at 9.1 µM. HEK293 GAL4-VP16 pG5luc reporter; scaled: DMSO wells 0%, SAHA wells 100%. shares compounds with SMARCA2 activ;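 active = activation above the solvent-only control well mean plus 3 SD, averaged across control plates, cut at about 5.2% in these data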
* hit, by the source's call; x = no result given.

SMILES | hcDAF-12 act | SMARCA2 activ | ssDAF12 agonist | DAX1 StAR inh | hgDAF-12 ag | SMARCA2 conf | VP16 Luc act
COc1ccc(-c2nc(NCCN(C)C)nc3ccsc23)c(C)c1 | -1.5 | -0.2 | -1.1 | -0.3 | -2.1 | x | x
O=C(Cn1cc(C(F)(F)F)ccc1=O)N1CCc2ccccc2C1 | -1.7 | 8.0* | 1.0* | 1.7 | 2.0 | 4.1 | 0.6
C/C(N)=C(/C#N)C(=O)CSc1cc(C)c2cc(C)cc(C)c2n1 | 0.1 | 8.5* | -1.8 | -0.3 | 1.1 | -2.0 | -1.0
Fc1ccc(-c2cnc(-c3cccs3)o2)cc1 | 1.8 | 9.2* | -0.7 | 2.2 | 9.2 | 10.2* | 5.4*
S=c1[nH]nc(-c2cc(-c3ccccc3)n[nH]2)n1N=Cc1cccc(Oc2ccccc2)c1 | -2.1 | -1.2 | -1.1 | 0.5 | 3.6 | x | x
COc1ccc(/C(C)=N/NC(=O)c2ccncc2)cc1 | 0.5 | -0.1 | -1.1 | 0.4 | 2.9 | x | x
COc1cccc2nc3c(C(=O)NCCN(C)C)cccc3cc12 | 0.9 | 10.0* | 0.2 | -4.8 | -5.1 | 41.5* | 2.2
Cc1ccccc1C1CCC2(CCC(=O)N2CC[C@@H](O)c2ccccc2)CC1 (stereo partly specified) | -0.6 | x | -2.3 | x | -0.9 | x | x
Cc1cc(=O)[nH]c(SCC(=O)Nc2ccc(F)c(F)c2)n1 | -1.2 | -2.6 | -0.7 | 0.1 | 5.7 | x | x
Nc1nccnc1C(=O)N/N=C/c1ccco1 | 1.4 | 9.6* | -0.7 | 0.6 | 5.9 | 1.6 | 3.4
CCOc1ccc(NC(=O)CSc2nnc(-c3n[nH]c4c3CCC4)n2N)cc1 | -1.4 | 0.2 | -1.0 | -2.6 | 4.0 | x | x
COc1nc(OC)nc(N2CCC(C(=O)NCc3ccccc3OC)CC2)n1 | -1.8 | -6.0 | -0.5 | 0.3 | 3.6 | x | x
CN(C)CCCNC(=O)C[C@H]1C[C@H](C(=O)N2CCOCC2)[C@@]2(CCC3CCCC3)c3[nH]c4cc(-c5ccco5)ccc4c3CCN2C1=O | -1.2 | 8.2* | -0.7 | 0.4 | 1.3 | -3.8 | 0.1
COc1cc(/C=C/c2ccc3cccc(O)c3n2)cc(OC)c1OC | -4.7 | -3.9 | -1.9 | -1.2 | -9.3 | x | x
COc1ccc(CCn2c(SCCN3CCCCC3)nc3ccccc3c2=O)cc1OC | -3.5 | 13.0* | -1.9 | 0.2 | 0.9 | 1.9 | 1.9
CC(=O)c1nn(-c2cccc(Br)c2)cc1C(=O)c1ccco1 | -1.7 | 8.4* | -0.3 | -0.6 | 0.3 | -2.9 | 1.4
Cc1ccc(NC(=S)NC2CC3CCCC(C2)N3Cc2ccco2)cc1 (stereo unspecified) | -1.0 | 10.5* | -1.9 | 0.6 | 1.3 | -1.8 | 2.0
CN(C)CCN1C(=O)c2oc3ccccc3c(=O)c2C1c1ccc(F)cc1 (stereo unspecified) | -0.9 | 0.1 | -1.5 | -0.4 | 2.0 | x | x
COC(=O)C[C@H]1C=C[C@H](NC(=O)Nc2ccccc2)[C@@H](CO)O1 | 0.5 | -4.2 | -0.7 | 1.5 | 0.8 | x | x
Cc1cccc(N=O)n1 | 1.4 | -0.9 | 0.2 | 1.0 | 1.2 | x | x
COc1ccc(-c2nc3c(C(=O)NCCN(C)C)cccc3c3ccccc23)cc1 | -0.8 | 12.0* | 0.0 | -1.7 | 2.0 | 26.3* | 1.2
CN=C1S/C(=C\c2ccc(O)c(OC)c2)C(=O)N1C | 0.6 | 8.9* | -1.9 | 0.8 | 4.7 | 7.1 | 14.2*
COC(=O)C1=C(C)N(Cc2ccccc2C(F)(F)F)C(=NCc2cccc(C(F)(F)F)c2)NC1c1ccc(C(F)(F)F)cc1 (stereo unspecified) | -0.1 | 10.2* | -0.8 | -0.5 | 2.6 | -6.6 | -0.3
COc1ccc(-c2cc(CNc3nc(NC(C)C)nc4cc(-c5ccccc5)sc34)on2)cc1 | -1.7 | 11.7* | -1.9 | 0.0 | 0.7 | 3.1 | 4.0
N#Cc1ccc(NCCCN2CCC(C(O)(c3ccccc3)c3ccccc3)CC2)cc1 | -3.1 | 1.6 | -0.9 | 1.0 | 2.0 | x | x
SMILES | hcDAF-12 act | SMARCA2 activ | ssDAF12 agonist | DAX1 StAR inh | hgDAF-12 ag | SMARCA2 conf | VP16 Luc act
O=C(/C=C/c1ccco1)Nc1cccnc1Cl | 0.7 | 9.3* | -0.5 | 1.4 | 4.3 | 6.3 | 6.8*
Cc1ccc(-n2ncc3c2ncn2c(C)nnc32)cc1C | 0.5 | 9.0* | -1.1 | 2.3 | 5.0 | 5.7 | 10.4*
C=CCN1C(=O)/C(=C/c2ccc(O)c(OC)c2)S/C1=N/c1nccs1 | -1.4 | 11.1* | -1.9 | -1.2 | -3.2 | 2.1 | 1.4
CCSc1nnc(NC(=O)c2csc(C)c2)s1 | 1.4 | 8.1* | -0.8 | 1.4 | 5.1 | 5.0 | 8.8*
Cc1ccccc1-n1ncc(C(C)NC(=O)c2ccccc2)c1C (stereo unspecified) | 0.5 | -0.6 | -1.6 | -0.9 | 0.9 | x | x
CCOC(=O)C1CCN(C(=O)C2(NC(=O)NC3CCCCC3)CCCCC2)CC1 | -1.5 | 0.1 | -1.4 | -0.1 | 0.4 | x | x
O=C(OCc1cc(=O)oc2cc(O)ccc12)c1cc(S(=O)(=O)N2CCOCC2)ccc1F | -0.1 | 8.4* | -0.8 | 0.7 | 3.0 | 11.9* | -0.6
O=C(NCc1ccccc1Cl)c1cc(=O)[nH]c2ccccc12 | 1.0 | 8.4* | -0.6 | 0.2 | -0.3 | 3.5 | 1.2
Cc1ccc2nc(NC(=S)NC(=O)c3ccco3)sc2c1 | 2.6 | 17.0* | 0.2 | 1.4 | 11.9* | 9.5* | 15.1*
COc1ccc(/C=N/Nc2ccccn2)cc1OC | 0.5 | 4.0 | -1.9 | 0.9 | 2.6 | x | x
CC12CCC(c3c(C(=O)O)nn(-c4ccccc4)c31)C2(C)C (stereo unspecified) | -1.8 | 9.4* | -1.5 | 0.7 | 0.2 | -2.2 | 0.0
CCCn1nnnc1NC(=O)c1ccc(C)cc1Cl | -0.5 | 8.0* | -0.7 | -0.3 | -0.6 | -1.2 | 0.0
O=C1C(=Cc2cccc(O)c2O)SC(=S)N1CCCN1CCOCC1 | 1.6 | -1.3 | -0.6 | 0.9 | 1.7 | x | x
O=C1C[C@H](C(=O)Nc2ccc(Cl)cc2)[C@@H](c2ccccc2)O1 | 0.4 | -2.5 | -0.2 | -0.3 | 0.3 | x | x
CC(=O)O[C@H]1[C@H](OC(C)=O)C[C@]2(OC(C)=O)C[C@H]1OC2=O | -1.9 | x | -1.3 | x | 2.4 | x | x
O=C1c2ccccc2CN2C(=O)c3ccccc3CN12 | -0.2 | 3.5 | -0.5 | -0.8 | 0.8 | x | x
c1ccc2c(c1)Cc1cc3ccccc3nc1-2 | 16.7* | 8.8* | 1.2* | 2.0 | 15.0* | 12.8* | 10.5*
